Measurements as given in the supplement of paper PMC10849652.
About 7,900 targets were measured; listed, in parts, are those with a hit and a random draw of the rest. About 0.6% of all pairs of compound and target were hits.

Assays:
Test in all cases: log2 fold change, soluble protein after heating vs DMSO (PISA); higher = thermal stabilisation; K562 cells, 10 uM, 30 min; active = over 0.2 and 3.5 SD of the protein, either way, in both replicates (recomputed)
[1] = compound: CC1=C(C=C(C=C1)NC(=O)C2=CC(=CC=C2)C(C)(C)C#N)NC3=CC4=C(C=C3)N=CN(C4=O)C
Method in brief: (§1)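 K562 cells at 2×10^6 cells/mL were given 10 μM compound for 30 min. Aliquots then went through 3 min of heating across 48°C-58°C, were pooled, and were extracted in PBS with 0.5% NP-40 at 4°C, and the supernatant after 21,000xg for 90 min was quantified by TMTpro 16plex LC-MS/MS with channel sums equalised. Thermal stability relative to control samples, from duplicates, is given as log2 fold change.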

[2] = compound: CC1=C(C=C(C=C1)NC(=O)C2=CC(=CC=C2)N(C)C)NC(=O)C3=CC=C(C=C3)O
Method in brief: as §1

[3] = compound: CC1=CC=C(C=C1)SC2=C3C=C(SC3=CN=C2)C(=O)N
Method in brief: as §1

[4] = compound: CC1=NC(=CC=C1)C2=C(N=C(N2)C(C)(C)C)C3=CC4=NC=CN=C4C=C3
Method in brief: as §1

Nexturastat A = compound: CCCCN(Cc1ccc(C(=O)NO)cc1)C(=O)Nc1ccccc1 [Nexturastat A]
Method in brief: as §1

vemurafenib = compound: CCCS(=O)(=O)Nc1ccc(F)c(C(=O)c2c[nH]c3ncc(-c4ccc(Cl)cc4)cc23)c1F [vemurafenib]
Method in brief: as §1

[5] = compound: CCCS(=O)(=O)Nc1ccc(F)c(C(=O)c2c[nH]c3ncc(Cl)cc23)c1F
Method in brief: as §1

[6] = compound: CCCc1cc(C)[nH]c(=O)c1CNC(=O)c1cc(-c2ccnc(N3CCN(C)CC3)c2)cc2c1cnn2C(C)C
Method in brief: as §1

givinostat = compound: CCN(CC)Cc1ccc2cc(COC(=O)Nc3ccc(C(=O)NO)cc3)ccc2c1 [givinostat]
Method in brief: as §1

barasertib = compound: CCN(CCCOc1ccc2c(Nc3cc(CC(=O)Nc4cccc(F)c4)[nH]n3)ncnc2c1)CCOP(=O)(O)O [barasertib]
Method in brief: as §1

Measured: log2 fold change

MRPS33 (UniProt Q9Y291)
inactive: [1] 0.075 | [2] -0.078 | [3] -0.025 | [4] -0.004 | Nexturastat A 0.098 | vemurafenib 0.023 | [5] 0.073 | [6] -0.042 | givinostat 0.043 | barasertib -0.015

MKNK1 (UniProt Q9BUB5)
UniProt Q9BUB5, sequence (Q9BUB5 whole entry, looked up): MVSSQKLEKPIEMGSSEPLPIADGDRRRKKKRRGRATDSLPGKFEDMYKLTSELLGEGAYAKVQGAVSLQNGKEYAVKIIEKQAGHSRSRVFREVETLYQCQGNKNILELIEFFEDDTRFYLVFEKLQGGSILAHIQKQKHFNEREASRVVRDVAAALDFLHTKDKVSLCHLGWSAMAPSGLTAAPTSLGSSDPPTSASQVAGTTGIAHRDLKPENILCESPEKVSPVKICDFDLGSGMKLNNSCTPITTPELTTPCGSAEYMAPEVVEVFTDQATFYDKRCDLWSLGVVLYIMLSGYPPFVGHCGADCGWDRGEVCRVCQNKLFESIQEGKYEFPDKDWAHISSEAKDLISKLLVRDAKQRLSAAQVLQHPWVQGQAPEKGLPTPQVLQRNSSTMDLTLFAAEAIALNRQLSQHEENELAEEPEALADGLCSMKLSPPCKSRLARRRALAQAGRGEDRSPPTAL
inactive: [1] -0.008 | [2] -0.051 | [3] 0.03 | [4] 0.115 | Nexturastat A -0.094 | vemurafenib 0.021 | [5] 0.035 | [6] 0.022 | givinostat 0.012 | barasertib 0.033

MTMR14 (UniProt Q8NCE2)
inactive: [1] -0.009 | [2] -0.048 | [3] -0.004 | [4] 0.02 | Nexturastat A 0.028 | vemurafenib -0.02 | [5] 0.071 | [6] -0.016 | givinostat 0.061 | barasertib 0.019

MORC3 (UniProt Q14149)
inactive: [1] -0.02 | [2] -0.06 | [3] -0.025 | [4] 0.059 | Nexturastat A -0.296 | vemurafenib 0.095 | [5] 0.032 | [6] 0.11 | givinostat -0.193 | barasertib 0.102

MRPS17 (UniProt Q9Y2R5)
inactive: [1] 0.055 | [2] -0.095 | [3] -0.014 | [4] 0.008 | Nexturastat A 0.085 | vemurafenib 0.084 | [5] 0.031 | [6] 0.095 | givinostat -0.103 | barasertib 0.01

NRDC isoform 2 (UniProt O43847)
UniProt O43847, sequence (O43847 whole entry, looked up): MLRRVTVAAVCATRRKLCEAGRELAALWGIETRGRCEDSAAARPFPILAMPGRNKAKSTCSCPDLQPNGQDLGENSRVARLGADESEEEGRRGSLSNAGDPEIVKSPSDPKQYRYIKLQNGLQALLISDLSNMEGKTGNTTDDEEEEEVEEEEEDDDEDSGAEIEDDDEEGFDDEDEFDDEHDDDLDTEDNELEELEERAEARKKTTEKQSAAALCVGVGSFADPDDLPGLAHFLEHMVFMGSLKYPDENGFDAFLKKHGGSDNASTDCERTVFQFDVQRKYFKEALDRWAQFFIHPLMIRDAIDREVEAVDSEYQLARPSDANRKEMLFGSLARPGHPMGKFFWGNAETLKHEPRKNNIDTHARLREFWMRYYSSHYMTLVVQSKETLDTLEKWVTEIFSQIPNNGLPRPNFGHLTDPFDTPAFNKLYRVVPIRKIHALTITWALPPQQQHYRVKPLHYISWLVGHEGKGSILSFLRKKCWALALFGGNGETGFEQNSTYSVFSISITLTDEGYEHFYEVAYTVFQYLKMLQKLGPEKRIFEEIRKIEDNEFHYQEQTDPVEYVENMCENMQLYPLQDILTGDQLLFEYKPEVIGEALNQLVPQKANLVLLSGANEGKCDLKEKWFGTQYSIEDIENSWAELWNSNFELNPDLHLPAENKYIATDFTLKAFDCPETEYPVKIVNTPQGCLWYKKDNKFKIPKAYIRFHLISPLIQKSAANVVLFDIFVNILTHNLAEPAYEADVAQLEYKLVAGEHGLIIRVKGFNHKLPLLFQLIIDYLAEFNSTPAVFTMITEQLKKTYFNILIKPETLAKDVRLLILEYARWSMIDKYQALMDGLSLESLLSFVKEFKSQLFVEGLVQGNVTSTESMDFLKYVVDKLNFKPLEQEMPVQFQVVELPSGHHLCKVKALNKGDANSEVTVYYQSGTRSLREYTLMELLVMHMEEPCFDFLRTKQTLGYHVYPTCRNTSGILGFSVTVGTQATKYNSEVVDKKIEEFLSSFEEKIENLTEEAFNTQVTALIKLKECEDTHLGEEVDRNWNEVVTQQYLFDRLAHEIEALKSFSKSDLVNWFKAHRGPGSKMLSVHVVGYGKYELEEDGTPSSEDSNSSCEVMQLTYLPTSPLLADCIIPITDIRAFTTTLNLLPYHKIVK
inactive: [1] 0.001 | [2] -0.053 | [3] 0.01 | [4] 0.03 | Nexturastat A 0 | vemurafenib 0.047 | [5] 0.051 | [6] 0.021 | givinostat 0.017 | barasertib 0.037

MPP1 (UniProt Q00013)
UniProt Q00013, sequence (Q00013 whole entry, looked up): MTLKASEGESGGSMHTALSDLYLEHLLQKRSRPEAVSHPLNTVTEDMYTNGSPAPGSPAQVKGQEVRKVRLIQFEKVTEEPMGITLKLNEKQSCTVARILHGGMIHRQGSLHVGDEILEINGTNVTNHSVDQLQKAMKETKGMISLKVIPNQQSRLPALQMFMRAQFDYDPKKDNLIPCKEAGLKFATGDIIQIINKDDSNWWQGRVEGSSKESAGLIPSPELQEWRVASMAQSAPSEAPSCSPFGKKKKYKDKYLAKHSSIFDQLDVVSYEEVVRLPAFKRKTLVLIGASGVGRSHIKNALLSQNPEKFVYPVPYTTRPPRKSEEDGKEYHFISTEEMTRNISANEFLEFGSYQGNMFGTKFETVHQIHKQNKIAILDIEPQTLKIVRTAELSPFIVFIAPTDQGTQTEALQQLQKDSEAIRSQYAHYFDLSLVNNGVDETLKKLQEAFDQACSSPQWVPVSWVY
inactive: [1] 0.117 | [2] -0.052 | [3] 0.043 | [4] 0.025 | Nexturastat A 0.002 | vemurafenib 0.029 | [5] 0.04 | [6] 0.053 | givinostat 0.062 | barasertib 0.034

MTOR (UniProt P42345)
inactive: [1] -0.033 | [2] -0.05 | [3] 0.02 | [4] -0.006 | Nexturastat A 0.009 | vemurafenib 0.024 | [5] 0.071 | [6] 0.008 | givinostat 0.038 | barasertib 0.059

NRF1 isoform 4 (UniProt Q16656)
UniProt Q16656, sequence (Q16656 whole entry, looked up): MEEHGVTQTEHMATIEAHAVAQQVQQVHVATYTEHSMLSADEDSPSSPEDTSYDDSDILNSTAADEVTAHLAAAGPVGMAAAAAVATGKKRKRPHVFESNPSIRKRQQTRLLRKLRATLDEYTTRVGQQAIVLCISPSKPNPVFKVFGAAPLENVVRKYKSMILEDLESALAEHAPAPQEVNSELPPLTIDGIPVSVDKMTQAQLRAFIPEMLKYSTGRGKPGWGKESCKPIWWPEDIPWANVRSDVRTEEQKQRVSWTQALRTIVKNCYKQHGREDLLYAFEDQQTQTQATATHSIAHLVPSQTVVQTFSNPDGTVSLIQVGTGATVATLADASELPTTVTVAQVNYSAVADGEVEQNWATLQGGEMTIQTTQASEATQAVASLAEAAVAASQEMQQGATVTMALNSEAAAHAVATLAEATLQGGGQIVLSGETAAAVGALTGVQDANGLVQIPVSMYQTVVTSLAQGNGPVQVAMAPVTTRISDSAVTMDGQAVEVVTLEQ
inactive: [1] 0.002 | [2] 0.03 | [3] -0.015 | [4] 0.051 | Nexturastat A -0.316 | vemurafenib 0.004 | [5] 0.081 | [6] -0.007 | givinostat 0.042 | barasertib 0.034

NDUFAF6 (UniProt Q330K2)
UniProt Q330K2, sequence (Q330K2 whole entry, looked up): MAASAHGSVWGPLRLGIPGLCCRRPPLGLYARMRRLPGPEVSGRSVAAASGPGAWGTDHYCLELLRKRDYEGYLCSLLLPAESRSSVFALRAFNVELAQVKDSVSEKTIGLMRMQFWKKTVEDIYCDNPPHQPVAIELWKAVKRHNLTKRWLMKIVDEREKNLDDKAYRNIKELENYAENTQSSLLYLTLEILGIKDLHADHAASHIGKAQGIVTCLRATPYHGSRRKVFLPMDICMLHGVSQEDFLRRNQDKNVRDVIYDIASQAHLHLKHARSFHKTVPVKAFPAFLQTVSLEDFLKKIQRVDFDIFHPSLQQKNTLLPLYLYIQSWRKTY
inactive: [1] 0.055 | [2] 0.068 | [3] 0.169 | [4] 0.024 | Nexturastat A -0.052 | vemurafenib -0.055 | [5] 0.035 | [6] -0.088 | givinostat -0.063 | barasertib -0.01

MSH2 (UniProt P43246)
UniProt P43246, sequence (P43246 whole entry, looked up): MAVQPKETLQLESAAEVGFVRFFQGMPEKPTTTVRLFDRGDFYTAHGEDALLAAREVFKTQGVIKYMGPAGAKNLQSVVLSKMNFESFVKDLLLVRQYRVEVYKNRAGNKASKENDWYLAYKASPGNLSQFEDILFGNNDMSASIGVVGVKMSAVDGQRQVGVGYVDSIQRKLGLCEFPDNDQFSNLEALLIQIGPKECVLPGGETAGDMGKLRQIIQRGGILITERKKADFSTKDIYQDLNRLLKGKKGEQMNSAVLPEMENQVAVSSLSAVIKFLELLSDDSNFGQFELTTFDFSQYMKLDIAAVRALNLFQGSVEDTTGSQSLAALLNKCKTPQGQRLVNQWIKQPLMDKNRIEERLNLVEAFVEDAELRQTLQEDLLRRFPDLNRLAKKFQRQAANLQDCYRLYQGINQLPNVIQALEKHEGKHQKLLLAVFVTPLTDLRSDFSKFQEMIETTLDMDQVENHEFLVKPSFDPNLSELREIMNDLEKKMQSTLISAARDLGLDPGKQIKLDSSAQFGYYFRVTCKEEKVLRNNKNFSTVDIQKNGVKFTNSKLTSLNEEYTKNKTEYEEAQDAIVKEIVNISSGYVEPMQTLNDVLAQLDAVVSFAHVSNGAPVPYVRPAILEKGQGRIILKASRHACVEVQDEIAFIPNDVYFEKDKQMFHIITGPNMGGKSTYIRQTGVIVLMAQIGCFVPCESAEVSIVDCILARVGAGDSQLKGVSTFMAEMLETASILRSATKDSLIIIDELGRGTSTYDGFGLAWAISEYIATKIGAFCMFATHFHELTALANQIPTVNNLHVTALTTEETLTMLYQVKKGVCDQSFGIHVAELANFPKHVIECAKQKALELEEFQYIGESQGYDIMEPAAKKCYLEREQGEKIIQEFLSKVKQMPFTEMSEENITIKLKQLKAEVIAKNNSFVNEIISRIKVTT
inactive: [1] 0.038 | [2] -0.067 | [3] 0.017 | [4] 0.066 | Nexturastat A -0.018 | vemurafenib 0.069 | [5] 0.08 | [6] 0.019 | givinostat 0.083 | barasertib 0.057

OSBPL8 (UniProt Q9BZF1)
UniProt Q9BZF1, sequence (Q9BZF1 whole entry, looked up): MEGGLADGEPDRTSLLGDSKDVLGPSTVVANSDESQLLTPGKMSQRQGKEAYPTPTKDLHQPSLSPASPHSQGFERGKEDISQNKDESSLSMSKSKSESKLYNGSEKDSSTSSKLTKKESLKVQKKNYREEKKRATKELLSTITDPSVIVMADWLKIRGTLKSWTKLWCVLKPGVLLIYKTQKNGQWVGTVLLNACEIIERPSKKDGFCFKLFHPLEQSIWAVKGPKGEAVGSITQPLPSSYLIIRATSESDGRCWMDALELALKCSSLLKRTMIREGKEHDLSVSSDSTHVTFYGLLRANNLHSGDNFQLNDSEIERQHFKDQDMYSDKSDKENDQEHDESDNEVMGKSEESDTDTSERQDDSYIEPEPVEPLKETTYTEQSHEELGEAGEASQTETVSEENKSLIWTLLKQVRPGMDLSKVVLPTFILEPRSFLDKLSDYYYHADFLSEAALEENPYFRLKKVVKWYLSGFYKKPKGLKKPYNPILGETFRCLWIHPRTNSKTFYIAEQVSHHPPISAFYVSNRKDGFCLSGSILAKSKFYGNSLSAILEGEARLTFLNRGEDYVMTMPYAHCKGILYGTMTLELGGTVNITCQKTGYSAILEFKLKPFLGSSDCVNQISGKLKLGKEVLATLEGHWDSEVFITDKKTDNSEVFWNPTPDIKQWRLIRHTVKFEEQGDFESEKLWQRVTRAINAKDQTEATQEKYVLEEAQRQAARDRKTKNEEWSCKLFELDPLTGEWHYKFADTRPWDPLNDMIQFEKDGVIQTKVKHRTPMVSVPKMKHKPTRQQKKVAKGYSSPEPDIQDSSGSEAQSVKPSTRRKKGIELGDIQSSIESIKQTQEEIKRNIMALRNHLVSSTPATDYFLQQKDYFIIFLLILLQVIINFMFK
inactive: [1] 0.209 | [2] 0.011 | [3] 0.009 | [4] -0.027 | Nexturastat A 0.109 | vemurafenib 0.074 | [5] 0.035 | [6] 0.309 | givinostat -0.03 | barasertib 0.094

MRPS18B (UniProt Q9Y676)
inactive: [1] -0.036 | [2] -0.165 | [3] -0.08 | [4] 0.009 | Nexturastat A 0.031 | vemurafenib -0.074 | [5] 0 | [6] -0.081 | givinostat 0.075 | barasertib -0.017
